Inconclusive results are not listed. Unmarked numbers belong to inactive results. Calls of active or inactive are those of the source. Calls follow the shape of the dose curve; as a rule, active = well fitted cell-killing curve with a large enough effect; inconclusive = small, poorly fitted or top-dose-only effect, or effect the other way; inactive = flat fitted curve, though single readings scatter.
System: CAOV3
Assay: Primary qHTS to identify gynecologic anti-cancer compounds using libraries of approved drugs and bioactive compounds (AID 1345084); also: nearly all actives have a fitted effect of over 55% in size
Details: Gynecologic cancer cell panel viability, ATPlite luminescence, 48 h; series mostly up to 57.5 µM; activity change, negative = cytotoxicity: at the top concentration
Text: National Center for Advancing Translational Sciences [NCATS] Assay Overview: Chemotherapeutic drug responses vary from cancer to cancer and from patient to patient. These variations could be caused by a number of factors including patient genomic background, tumor mutations, tumor heterogeneity, and aspects of drug treatment. Chemotherapeutic drug resistance is also a common issue and can lead to ineffective treatment and patient death. Here we have profiled the cell killing effects of thousands of compounds to characterize the responses in three gynecological cancers, identify cancer-selective compounds, and understand the diversity of responses to these compounds from pan-cancer suppressors to single cell line selective compounds. In this assay, we screened a 7,914 compound drug library that included approved drug and bioactive compounds in six ovarian, three cervical, and […] placental cancer cell lines using the ATPlite assay for cell viability. […] The cervical cancer cell lines included HeLa, Ca Ski, and C-33 A. The placental cancer cell lines included JEG-3. HEK 293T cells were used as the control cell line to determine the selectivity index. ATPlite is a luminescence based assay reliant on the conversion of a luciferase substrate to light in the presence of ATP. As a cytotoxic compound will suppress growth and decrease the number of cells, the concentration of ATP will decrease, and less light signal will be detected in the well.
Assay Protocol Summary: 1,000 cells in 4 uL of media were dispensed into white, solid bottom 1536-well plates using a Multidrop Combi (Thermo Scientific). The Assay plates were incubated for 16 hours at 37 C with 5% CO2 in assay plates, followed by the addition of 23 nL of DMSO or drug dissolved in DMSO. Each compound was assayed in five concentrations (0.092, 0.46, 2.3, 11.5, and 57.5 uM), using the automated Wako 1536 Pin Tool workstation and incubated at 37 C with 5% CO2 48 hours. 4 uL of ATPlite, the ATP monitoring reagent, was then added to the each well of the assay plates using the Multidrop Combi reagent dispenser followed by incubation for 15 minutes at room temperature. The resulting luminescence was measured using the ViewLux plate reader.
% is scaled to controls: 0 for no effect and ±100 for the full control effect; potency is read from the fitted curve at half-maximal effect.

SMILES	activity change, negative = cytotoxicity	Potency
O=[N+]([O-])c1c(Cl)c(Cl)cc(Cl)c1Cl	-1.14% [at 116 µM]	
O=S(=O)(O)C(F)(F)C(F)(F)C(F)(F)C(F)(F)F	-3.59% [at 116 µM]	
Cc1[nH]nc2ccc(-c3cncc(OC[C@@H](N)Cc4c[nH]c5ccccc45)c3)cc12		1120 nM (active)
O=C(O)C(Cl)Cl	2.59%	
Cc1ccccc1-n1c(Cn2ncc3c(N)ncnc32)nc2cccc(C)c2c1=O	18.5%	
Cc1ccccc1-n1c(Cn2cnc3c(N)ncnc32)nc2cccc(C)c2c1=O	-1.67%	
O=C(N[C@@H](COc1ccc2[nH]c(=O)[nH]c2c1)c1ccccc1)c1cccn(Cc2ccc(F)c(F)c2)c1=O	-43.2%	
O=[N+]([O-])c1c2ccccc2cc2ccccc12	0% [at 116 µM]	
Nc1ccc(Sc2ccc(N)cc2)cc1	-17% [at 116 µM]	
O=C(O)c1cc(Oc2ccc(C(F)(F)F)cc2Cl)ccc1[N+](=O)[O-]	0.0653%	
COC(=O)c1cncn1C(C)c1ccccc1 (stereo not given)	-1.27%	
O=[N+]([O-])c1cc([N+](=O)[O-])c2ccccc2c1	3.44% [at 116 µM]	
O=S(=O)(c1ccc(Cl)cc1)c1ccc(Cl)cc1	-14.9% [at 116 µM]	
CC1(C)CC/C(=C/c2ccc(Cl)cc2)C1(O)Cn1cncn1 (stereo not given)	-4.25% [at 116 µM]	
OCCCBr	0% [at 116 µM]	
CCNC(=O)C[C@@H]1N=C(c2ccc(Cl)cc2)c2cc(OC)ccc2-n2c(C)nnc21	-3.11%	
CC(O)CN1CCN(CC(=O)[O-])CCN(CC(=O)[O-])CCN(CC(=O)[O-])CC1.[Gd+3] (stereo not given)	3.01%	
COC(C)(C)CCCC(C)C/C=C/C(C)=C/C(=O)OC(C)C (stereo not given)	-0.0184%	
CCCCCCCCc1ccc(O)cc1	-20.8% [at 116 µM]	
CCCCCCCCCC(CC)c1ccc(S(=O)(=O)O)cc1 (stereo not given)	-3.47% [at 116 µM]	

SMILES	activity change, negative = cytotoxicity	Potency
CCC(=O)O[C@@H]1C=C2CCC3C(CCC4(C)C3CC[C@@H]4OC(=O)CC)C2CC1 (stereo not given in full)	7.39%	
CCCCC(CC)COC(=O)c1ccccc1C(=O)OCC(CC)CCCC (stereo not given)	2.48% [at 116 µM]	
Fc1cc(Br)ccc1CBr	5.02%	
CN[C@@H](C)[C@H](O)c1ccccc1	-9.31%	
CCOC(=O)Nc1ccc(NCc2ccc(F)cc2)cc1N	4.2%	
O=C(Oc1ccc([N+](=O)[O-])cc1)N1CCN(Cc2cccc(Oc3ccccc3)c2)CC1	1.27%	
c1cc2ccc3cccc4ccc(c1)c2c34	0% [at 116 µM]	
CC(C)N(CCNC(=O)CN1CCCC1=O)C(C)C	7.12%	
O=C1C(I)=CC(=C(c2cc(I)c(O)c(I)c2)c2ccccc2C(=O)O)C=C1I	19.7%	
Cc1c(C(=O)Nc2cccc(C(F)(F)F)c2)cc(-c2ccccc2)n1CCCN1CCOCC1	4.38%	
O=[N+]([O-])c1ccc([As](=O)(O)O)cc1	-8.9%	
CCc1c(C(=O)C(N)=O)c2c(OCC(=O)O)cccc2n1Cc1ccccc1	-5.44%	
CC(=O)Nc1ccc(OC[C@](C)(O)C(=O)Nc2ccc([N+](=O)[O-])c(C(F)(F)F)c2)cc1	2.43%	
Nc1c(Cl)c(Cl)c(Cl)c(Cl)c1Cl	15.2% [at 116 µM]	
CC(C)NCC(O)c1ccc([N+](=O)[O-])cc1 (stereo not given)	5.04%	
O=C(O)CNC(=O)c1c(O)c2ccccc2n(Cc2ccccc2)c1=O	-3.47%	
O=[N+]([O-])/N=C1\NCCN1Cc1ccc(Cl)nc1	2.37%	
Nc1ccc(Cl)cc1	1.81% [at 116 µM]	
COC1=C[C@@H]2[C@@H]3Cc4ccc(OC)c(O)c4[C@]2(CCN3C)CC1=O	8.41%	
O=C(O)COc1ccccc1	-7.73%	

Source: PubChem BioAssay (NCATS)
